# Source: PubChem (several laboratories)
# An excerpt weighted towards active compounds, which were near 4.3% of everything screened.
# MITF TRPM1 HTS = increases MITF-driven TRPM1 promoter luciferase signal | SK-MEL-5 TRPM1-promoter luciferase, 24 h; % of positive control, neutral wells = 0 | activation, % at 12.5 µM | actives 0.75% (n = 300,000) | AID 588334;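 active = mean activation of at least 80% with every replicate also reaching 80%; inconclusive = mean reaches 80% but some replicate falls short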;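 also: 0% = neutral control wells and 100% = parthenolide positive control wells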
# SMARCA2 activ = increases SMARCA2 function in MMTV reporter cells. MG213 cells, MMTV-luciferase reporter, dexamethasone, overnight. AID 652017. activation, % at 9.1 µM. actives 1% (n = 370,000); in the data active = activation above about 7.8%;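 also: 0% = vehicle wells and 100% = reference activator wells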
# HSF1 inhib = HSF1 inhibition; NIH3T3-HGL HSE-luciferase, MG132-induced, luminescence 8 h; stronger effect = lower value; activity change, negative = inhibition, % at 7.5 µM (by protocol); actives 0.77% (n = 300,000); AID 2098;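 active = more than half of replicate wells show activity change below -50%, luminescence cut by over half; inconclusive = some wells, but at most half, below -50%; inactive = no replicate well below -50%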;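 also: luciferase reports HSF-1 transcriptional activity via heat shock element; 0% = median of DMSO wells and -100% = zero luminescence signal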
# HSF1 activator = increases HSF-1 driven luciferase reporter signal; NIH3T3-HGL HSF-1 luciferase reporter, MG132, 8 h; 100% = twice DMSO control signal; activation, % at 9 µM; actives 1.7% (n = 300,000);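 active = mean replicate activation of at least 50% with a set share of replicates each reaching 50%; inconclusive = only one of those two conditions met; inactive = mean below 50% and too few replicates reaching it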;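 also: 0% = median of the neutral control wells and 100% = twice that signal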
# esBAF inh = inhibitors of esBAF chromatin remodeling in mouse ES cells. actives 2% (n = 350,000). reporter increase, % at 12.5 µM. Bmi1-luciferase knock-in reporter, 24 h; 100% = twice the neutral-well signal. AID 602393; in the data active = activation above about 40%; inconclusive = no clear call, values can overlap the other calls;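 also: 0% = median of the plate's neutral control wells and 100% = double that signal; a rise in the Bmi1 reporter signal indicates esBAF inhibition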
# Wnt act = activates Wnt/beta-catenin signaling in a reporter cell assay | activator, plate reader | activation, % at 9.35 µM | actives 1.2% (n = 300,000) | AID 743398; in the data active = activation above about 30%, passing the limit was not always enough; inconclusive = no clear call, values can overlap the other calls;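 also: 0% = neutral control wells and 100% = positive control wells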
# An asterisk follows results filed as active; ? = inconclusive; · = no result shown.
SMILES,MITF TRPM1 HTS,SMARCA2 activ,HSF1 inhib,HSF1 activator,esBAF inh,Wnt act
CCn1ccc(C(=O)Nc2ccccc2Cl)n1,84.7*,6.7,36.0,45.3,·,·
O=C(Nc1ccccc1)OCCN1CCN(Cc2ccccc2)CCC1=O,10.9,1.1,2.1,0.3,-14.6,-3.3
CSC1=N/C(=C\c2ccc(Cl)cc2)C(=O)N1N(C)C,·,-3.6,2.8,35.2,·,3.3
Cc1cc(NC(=O)c2ccc3nccnc3c2)ccc1Br,69.9,2.0,·,·,-8.1,66.4*
Cc1ccc(-c2cc(C(=O)N3CCN(c4ncccn4)CC3)c3cc(Br)ccc3n2)o1,13.9,-3.0,47.3,75.7*,4.5,0.8
CC1(c2ccccc2)NC(=O)N(CC#N)C1=O (centres undefined),14.0,-0.2,-3.4,-12.8,·,35.6*
C/C=C/c1ccc2c(c1)O[C@H](CN(C)CC1CCCC1)[C@@H](C)CN([C@H](C)CO)S2(=O)=O,·,·,·,·,-3.7,·
C[C@@H]1CCCCO[C@@H](CN(C)C(=O)c2ccccc2)[C@@H](C)CN([C@@H](C)CO)C(=O)c2cc(NC(=O)Nc3ccc(F)cc3)ccc2O1,·,·,·,·,1.4,·
CCOC(=O)Nc1ccc2c(c1)N(C(=O)CN(CC)CC)c1ccccc1C=C2,-9.9,-1.5,58.1,74.0*,-0.6,-2.2
CCCCn1cnc2c(sc3nc4c(cc32)CSC(C)(C)C4)c1=O,44.5,4.0,-7.2,-11.5,47.2*,27.6
O=C(C[C@@H]1CC[C@@H]2[C@H](COC[C@@H](O)CN2Cc2ccncc2)O1)NCc1ccccc1Cl,·,·,·,·,6.7,·
COc1ccc(C2C(C(=O)O)CCC(=O)N2c2ccc(OC)cc2)cc1 (centres undefined),-1.8,-2.9,-8.5,-5.1,-2.7,-3.3
Cc1cccc(OCCCC(=O)Nc2nccs2)c1,-1.0,-1.8,38.1,66.7*,-1.6,·
O=C(Nc1ncccc1O)c1cc2ccccc2o1,16.0,6.0,10.0,11.0,-37.4,55.4*
COc1cccc(OCCCOc2ccc([N+](=O)[O-])cc2Cl)c1,-9.2,1.1,-0.5,2.6,-3.9,-4.2
Cc1cc2sc3ccc(C#CC4(O)CCCCC4)cc3c(=O)c2cc1C,-95.8,-7.8,-90.3*,-92.7,-83.6,-23.0
CC1Oc2ccccc2C=C1/C=N/NC(=O)c1ccccc1 (centres undefined),89.5*,1.2,18.0,39.0,·,36.8*
C[C@H](CO)N1C[C@H](C)[C@H](CN(C)Cc2ccc(C(F)(F)F)cc2)Oc2c(NC(=O)c3nc4ccccc4s3)cccc2C1=O,·,·,·,·,0.2,·
Cc1cccc(CSc2nc3c(c(-c4cccs4)c2C#N)CN(C)CC3)c1,1.1,-3.3,46.8,77.1*,·,·
C[C@H](CO)N1C[C@H](C)[C@H](CN(C)CC2CCCCC2)Oc2ccc(NC(=O)Cn3cnnn3)cc2CC1=O,·,·,·,·,-5.0,·
C[C@H](O)C#Cc1cnc2c(c1)C(=O)N([C@@H](C)CO)C[C@H](C)[C@H](CN(C)CC1CCOCC1)O2,·,·,·,·,-14.1,·
Cc1ccc(NC(=O)c2cc(-c3cccc(O)c3)on2)cc1C,55.0,5.6,19.8,7.1,49.0*,23.1
Cc1noc(C)c1S(=O)(=O)Nc1ccc2c(c1)C(=O)N([C@H](C)CO)C[C@@H](C)[C@@H](CN(C)Cc1ccncc1)O2,·,·,·,·,0.3,·
Cc1cc(NC(=O)Nc2ccc(C)c(C)c2)no1,61.2,6.4,-10.3,-4.9,·,31.6*
CC(C)Sc1ccc(C(=O)Nc2ccc(F)cc2F)cn1,?,0.7,22.0,15.9,·,49.4*
SMILES,MITF TRPM1 HTS,SMARCA2 activ,HSF1 inhib,HSF1 activator,esBAF inh,Wnt act
COc1cccc(S(=O)(=O)Nc2ccc3c(c2)[C@@H]2C[C@@H](CC(=O)NCc4cccc(F)c4)O[C@H](CO)[C@@H]2O3)c1,·,·,·,·,7.8,·
O=C(C[C@H]1C=C[C@@H](NS(=O)(=O)c2cccc(F)c2)[C@@H](CO)O1)N1CCCCC1,·,·,·,·,-1.7,·
c1cc(CNc2ccc(N3CCOCC3)cc2)ccn1,-6.7,-1.8,-29.1,-31.9,·,·
CNC[C@@H]1OCCCC[C@H](C)Oc2ccc(NS(=O)(=O)c3ccc(F)cc3)cc2C(=O)N([C@H](C)CO)C[C@@H]1C,·,·,·,·,-5.8,·
CO[C@H]1CN(C)C(=O)c2ccc(NC(=O)NC(C)C)cc2OC[C@@H](C)N(C(=O)CN(C)C)C[C@@H]1C,·,·,·,·,-1.8,·
NC(=O)CSc1nc(N)c2c3c(sc2n1)CCCCC3,·,4.2,5.1,7.7,55.2*,·
c1cnc(SCCOc2ccc3c(c2)CCC3)nc1,·,4.1,25.9,56.9*,9.2,·
O=C(Nc1ccc(NC(=O)c2ccco2)nc1)c1cccc(F)c1,67.0,0.9,20.8,17.2,11.3,31.2*
COc1ccc(NC(=O)N(C)C[C@H]2Oc3ccc(NS(=O)(=O)c4cn(C)cn4)cc3C(=O)N([C@@H](C)CO)C[C@@H]2C)cc1,·,·,·,·,4.2,·
Cc1ccc(/C=C/C(=O)OCC(=O)NCCN2C(=O)CSC2=O)o1,-6.6,-3.3,-72.9*,-79.4,·,-0.6
CCCNC(=O)Nc1ccc2c(c1)C(=O)N(C)C[C@H](OC)[C@@H](C)CN(Cc1ccc(-c3ccccn3)cc1)[C@@H](C)CO2,·,·,·,·,96.7*,·
CC(C)(C)C(=O)Nc1ccc(C(=O)Nc2cccnc2)cc1,68.9,2.4,-13.2,-35.9,20.8,49.0*
Cc1ccc(S(=O)(=O)Nc2nnc(CC(C)(C)C)s2)cc1,·,-2.7,2.1,2.8,-4.4,-0.7
Brc1ccccc1-c1nnc(SCc2nc3ccccc3s2)o1,15.5,2.4,11.3,54.5*,·,21.3
CCC(=O)Nc1ccc2c(c1)C(=O)N(C)C[C@H](OC)[C@H](C)CN(C(=O)C1CC1)[C@@H](C)CO2,·,·,·,·,-4.5,·
CC=Cc1ccc2n(c1=O)C[C@@H]1[C@@H](CO)[C@H](C(=O)N(C)C)N(CC3CCCCC3)[C@H]21 (mixture of isomers),·,·,·,·,6.7,·
CC(=O)N1c2ccc(S(=O)(=O)N(C)CC(=O)Nc3ccccc3C)cc2CC1C (centres undefined),4.0,-0.1,-60.9*,-69.7,-8.0,-1.1
C[C@@H]1CN([C@@H](C)CO)C(=O)c2cc(NC(=O)Nc3ccccc3)ccc2O[C@@H](C)CCCCO[C@H]1CN(C)Cc1ccc(C(F)(F)F)cc1,·,·,·,·,4.0,·
O=C(C[C@H]1CC[C@@H](NC(=O)C2CC2)[C@@H](CO)O1)NC1CCC1,·,·,·,·,-1.7,·
CC=Cc1ccc2n(c1=O)C[C@H]1[C@H](CO)[C@@H](C(=O)Nc3ccc(-c4ccccc4)cc3)N(C(=O)CC)[C@@H]21 (mixture of isomers),·,·,·,·,0.4,·
Cc1noc(C)c1S(=O)(=O)Nc1ccc2c(c1)C(=O)N([C@H](C)CO)C[C@H](C)[C@H](CN(C)Cc1ccc3c(c1)OCO3)OCCCC[C@H](C)O2,·,·,·,·,0.4,·
N#Cc1cccc(-c2ccc3c(c2)[C@@H]2[C@@H](CCN2C(=O)c2ccncc2)[C@@H](CO)N3)c1,·,·,·,·,61.4*,·
COC1CCCN(C(=O)c2ccc(OC3CCN(CCc4ccccc4)CC3)cc2)C1 (centres undefined),-10.4,-2.2,-74.5*,-77.5,·,-1.2
CN1C(=O)c2cc(NC(=O)c3ccc(C(F)(F)F)cc3)ccc2OC[C@@H]2O[C@@H](CC(=O)NC3Cc4ccccc4C3)CC[C@H]21,·,·,·,·,-5.7,·
